# KB-3-1 tox: qHTS assay for MDR1-selective chemotherapeutics: Primary screen using the parental adenocarcinoma cell KB-3-1. Potency, µM (top dose mostly 46.1 µM), usual class: cytotoxic. actives 1.4% (n = 400,000). KB-3-1 viability, CellTiter-Glo ATP luminescence, 72 h; note: potency is the fitted concentration of half-maximal effect; nearly all actives have a fitted effect of over 60% in size
#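 Here the drug-naive KB-3-1 line serves as comparator for MDR sub-line selectivity; cells received compound titrations, 72 h at 37 °C, then CellTiter-Glo readout.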
# KB-V1 MDR tox: qHTS assay for MDR1-selective chemotherapeutics: Primary screen using the drug-selected MDR subline cells KB-V1; actives 3.4% (n = 400,000); Potency, µM (series often up to 46.1 µM), most hits filed as cytotoxic; KB-V1 MDR cells viability, CellTiter-Glo, 72 h; AID 1347076, 2019; note: potency is the fitted concentration of half-maximal effect; nearly all actives have a fitted effect of over 60% in size
#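 Readout: CellTiter-Glo luminescence, 10 min after addition. Cells: KB-V1 MDR subline, 72 h at 37 degrees C with compound. Analysis: corrected, normalized data fitted to concentration-effect curves.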
# IL-1B inflam inh: qHTS for Inhibitors of Inflammasome Signaling: IL-1-beta AlphaLISA Primary Screen; AID 743279, 2014; actives 4.7% (n = 360,000); THP-1 LPS/ATP IL-1B secretion, AlphaLISA, 16 h; hits give low values; activity change, % at 57.5 µM; in the data active = activity change below about -50%; inconclusive = mostly about -30% to -49%
#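 THP-1 cells pretreated 1 hr with compounds (up to 57.5 uM final), then stimulated with LPS (250 ng/mL final) plus ATP (1.25 mM final); secreted IL-1B measured by AlphaLISA after 16 hr, decreased signal indicating inhibition.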
# HT1080NT lethal: qHTS for induction of synthetic lethality in tumor cells producing 2HG: qHTS for the HT-1080-NT fibrosarcoma cell line; AID 686970, 2013; HT-1080-NT fibrosarcoma viability, CellTiter-Glo ATP luminescence, 48 h; actives 1.6% (n = 360,000); Potency, µM (top dose mostly 46.1 µM), for the others: at the highest dose activity, negative = less viability, most hits filed as cytotoxic;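 note: NT is the 2HG producing partner of a matched IDH1 knockdown line; potency is the fitted concentration of half-maximal effect; 0% = DMSO-treated cells and -100% = media-only wells without cells; nearly all actives have a fitted effect of over 55% in size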
#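 A 48-hour cytotoxicity screen used HT-1080-NT cells plated 2 hours before compound delivery. ATP-based CellTiter-Glo luminescence measured viability, normalized to DMSO and no-cell controls.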
# HT1080 IDH1KD tx: qHTS for induction of synthetic lethality in tumor cells producing 2HG: qHTS for the HT-1080-IDH1KD cell line; HT-1080 IDH1 knockdown viability, ATP luminescence, 48 h; Potency, µM (top dose mostly 46.1 µM), without a hit: top-dose activity, negative = toxicity, actives largely listed as cytotoxic; AID 686971, 2013; actives 2% (n = 360,000);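 note: potency is the fitted concentration of half-maximal effect; 0% = DMSO wells and -100% = cell-free medium wells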
#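 After a 2 h attachment period, IDH1KD HT-1080 cells took pin-transferred compound for 48 h at 37 °C; ATP-based luminescence after 10 min room-temperature reagent incubation reported viability.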
# Active calls of the source: *; i = inactive; ? = inconclusive; nt = no result given; ! = not active in a repeat. Compounds with a hit are over-represented: about 8.8% of the library has one in this group of screens. Unless noted, calls come from the whole dose curve; as a rule, active = well fitted curve in the direction sought with a large enough effect; inconclusive = small, poorly fitted or top-dose-only effect, or another doubt; inactive = no such curve, though single readings can be large; an effect the other way counts as inactive or inconclusive. Unless noted, % is set by controls: 0 for no effect and ±100 for the full control effect.
SMILES,KB-3-1 tox,KB-V1 MDR tox,IL-1B inflam inh,HT1080NT lethal,HT1080 IDH1KD tx
Cc1ccc(-c2csc(NC(=O)CSc3nnc4c(n3)[nH]c3ccccc34)n2)cc1,?,?,-5.0,18.4µM*,20.6µM*
C#CCOCCOCCOCCNc1nc(N2CCN(C(=O)CCCCCCCCCCNC(=O)Cn3cc(C[C@@H](C)O)nn3)CC2)nc(N2CCN(C(=O)CCCCCCCCCCNC(=O)[C@H](CCCCN)n3cc(C[C@@H](C)CC)nn3)CC2)n1,?,i,-76.9*,?,20.6µM*
CC(C)(C)N1CC(c2nc3ccccc3n2Cc2ccc(Cl)cc2)CC1=O (stereo not drawn),i,14.6µM*,-15.0,-16.6%,-28.7%
COc1ccc(CCNC(=O)c2ccc3nc(N4CCCCC4)sc3c2)cc1OC,i,18.4µM*,31.7,0.0%,-11.8%
CCOC(=O)C1(CCOc2ccccc2)CCN(Cc2ccc(OC)c(COC)c2)CC1,?,?,-52.0*,?,13µM*
Cc1ccc(-c2ccc([C@H]3[C@@H]4C=CCC[C@@]4(C)C(=O)N3Cc3ccccc3)c(F)c2)cc1,i,i,-2.0,-18.8%,-4.1%
COc1cc2c(c(OC)c1OC)-c1ccc(OC)c(=O)cc1C(NC(=O)c1ccccc1)CC2 (stereo not drawn),0.0092µM*,?,10.3,0.0731µM*,0.0206µM*
CCc1ccccc1NC(=O)CN1C(=O)C2CCCN2c2ncc(Cl)cc21 (stereo not drawn),i,14.6µM*,-9.4,5.3%,4.5%
COc1ccccc1-c1nnc(NC(=O)c2ccc(S(=O)(=O)N(C)Cc3ccccc3)cc2)o1,?,5.17µM*,33.7,?,?
CCc1ccc(S(=O)(=O)c2cn(C)c3ccc(C)cc3c2=O)cc1,i,i,nt,nt,nt
O=C(Cn1c(=O)oc2ccccc21)N1CCOCC1,i,i,-4.7,-0.3%,-2.7%
On1onc2c3cc(-c4ccccc4)nc3ccc21,i,14.6µM*,-14.4,-23.7%,?
COC(=O)CNC(=O)COC(=O)c1ccc(Cl)nc1,i,i,7.2,27.2%,14.7%
CC(C)CC(C(=O)OCC(=O)N1CCN(c2ccccc2)CC1)N1C(=O)c2ccccc2C1=O (stereo not drawn),i,16.4µM*,-7.2,-1.4%,-0.3%
O=S(=O)(c1cccs1)N1CCN(CC(O)COC2CCCc3ccccc32)CC1 (stereo not drawn),i,?,-2.2,-3.3%,-10.6%
COc1ccc(C(CNC(=O)CSc2ccccc2F)N2CCOCC2)cc1 (stereo not drawn),i,i,-3.2,-7.4%,-2.5%
O=C(Nc1nc(-c2ccc([N+](=O)[O-])cc2)cs1)c1c(F)cccc1F,i,i,-5.9,-7.3%,-11.8%
c1ccc(-c2cc(-c3nnc4n3N=C(c3ccc5ccccc5c3)CS4)[nH]n2)cc1,i,7.31µM*,-64.5*,?,17.8µM*
COc1ccccc1NC(=O)Cn1nc(C(F)(F)F)c2c1CCCC2,i,20.6µM*,7.9,-5.6%,-2.3%
CCN(CC)c1ccc(NC(=O)c2ccc3c(c2)c(C)c(C)n3C)cc1,23.1µM*,16.4µM*,-17.1,18.4µM*,?
CCOC(=O)C1CCCN(C(=O)c2ccc3c(c2)N(C)C(=O)/C(=C/c2ccccc2Cl)S3)C1 (stereo not drawn),?,?,-68.0*,-17.5%,-26.4%
O=C(N1CCN(Cc2ccc3c(c2)OCO3)CC1)C12CC3CC(CC(C3)C1)C2,i,i,-84.5*,4.8%,-2.9%
Cc1ccc(S(=O)(=O)NNC(=O)c2cc(C)c(C)cc2N)cc1,i,16.4µM*,-5.4,9.8%,9.7%
COc1cccc(CNC(=O)C2CCN(S(=O)(=O)c3ccc(Br)s3)CC2)c1,i,?,2.0,-0.4%,1.8%
CC(=O)c1c(C)nc2nc(-c3ccccc3)nn2c1C,i,?,nt,nt,nt
SMILES,KB-3-1 tox,KB-V1 MDR tox,IL-1B inflam inh,HT1080NT lethal,HT1080 IDH1KD tx
CCOC(=O)[C@@H](C)N(Cc1ccc(OC)cc1)S(=O)(=O)N(Cc1ccccc1)[C@H](C(=O)OC)C(C)C,?,9.2µM*!,16.7,-21.4%,-3.7%
COc1ccc(CCC(=O)Nc2ccc(S(=O)(=O)N3CCCC3)cc2)cc1OC,i,i,-1.6,3.9%,3.1%
COc1ccc(C2CC(c3c(O)cc(C)oc3=O)=NCCS2)c(OC)c1 (stereo not drawn),0.291µM*,0.366µM*,-8.0,1.3µM*,1.3µM*
CCOC(=O)C1(CCc2ccccc2)CCN(Cc2ccc(OC)cc2)CC1,i,i,-28.7,-13.8%,-1.9%
O=C(NC1CCC(O)CC1)c1ccc(-c2ccc(Cl)cc2)o1 (stereo not drawn),i,i,-62.4*,-2.4%,0.4%
CCCCC[C@@H]1C=C(C(=O)O)[C@H](c2ccc(OC)c(OC)c2)N1S(=O)(=O)c1ccc(C)cc1,i,?,27.7,-7.1%,-3.3%
CCOc1cc(CNC2CCCC2)cc(Cl)c1OCc1ccccc1,?,?,-23.6,20.6µM*,?
C/C(=N/NC(=O)COc1cc(C)ccc1C(C)C)C(=O)O,i,i,30.3,?,6.51µM*
CC(C)n1c(O)c(N=NC(=O)C2COc3ccccc3O2)c2ccccc21 (stereo not drawn),i,16.4µM*,-88.8*,-23.7%,?
COc1cc2c(NC3CCN(C)CC3)nc(N3CCCN(C)CC3)nc2cc1OCCCN1CCCCC1,?,i,nt,nt,nt
COC(=O)c1ccc(NC(=O)CSc2nnc(-c3ccccc3Br)n2-c2ccccc2)cc1,i,i,58.6,-1.0%,0.8%
COc1ccc(/C=C/C(=O)c2cc(F)ccc2OC(=O)c2ccccc2C)cc1OC,?,i,-99.4*,1.3µM*,3.26µM*
CCCC1=Nc2cc(C(=O)N3CCC(C)CC3)ccc2Sc2ccc(C)cc21,i,i,nt,nt,nt
COc1ccc(OC)c(/C=C/C(=O)OCC(=O)N2CCN(S(=O)(=O)c3ccc(C)cc3C)CC2)c1,i,i,17.8,4.7%,8.8%
CCN(C(=O)CCc1nc(-c2ccc(C)cc2)no1)c1cccc(C(F)(F)F)c1,i,i,nt,nt,nt
COC(=O)c1cccc(NC(=O)CSc2nc3cccnc3n2C)c1,i,18.4µM*,?,-16.7%,-26.8%
O=C(CSc1nc2ccccc2c(=O)n1CCCN1CCOCC1)Nc1ccc(Br)cc1,i,i,-28.2,?,13µM*
O=C(Nc1ccccc1C(F)(F)F)c1cc2nc(-c3ccccc3)cc(-c3ccccc3)n2n1,i,?,nt,nt,nt
CS(=O)c1ccccc1-c1nc(-c2cccc(Cl)c2)no1 (stereo not drawn),i,i,-28.7,-11.9%,-14.8%
Cc1ccc(C)c(Nc2nc(-c3cccnc3)cs2)c1,i,i,-80.6*,-1.8%,-8.7%
Cc1nn(CC(=O)NC(C)c2ccccc2)c(=O)c2cc3occc3n12 (stereo not drawn),i,i,nt,nt,nt
